We go through 15 compounds from PubChem BioAssay.

Experiment [1] concerns XIP peptide (Xip251-270) binding. Put plainly: XIP fragment 251-270 binding compounds – biochemical, small-molecule microarray, fluorescence 635/667 nm, 0.1 µg/mL protein, primary screen (AID 1182). The settings on record: fluorescent protein binding, 635 nm, higher = more signal, called active from +8 up or from −8 down.
Another experiment relates to XIP peptide (Xip251-270). The experiment can be described thus: compounds binding XIP fragment 251-270 – biochemical, small-molecule microarray, fluorescence 635/667 nm, 0.5 µg/mL protein, primary screen (AID 1183). The conditions noted are these: fluorescence 635 nm, higher = more signal.
Experiment [2] is described as follows: blood-stage malaria parasite viability loss – strain 3D7, DAPI fluorescence, 100 nL, primary screen (AID 1184).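 Also: parasites grown inside human red blood cells in medium with human serum.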 The settings on record: P. falciparum 3D7 growth, 3 d, higher = more signal.
Experiment [3] concerns the target Homeobox protein Hox-A13 (Mus musculus) (UniProt Q62424). Put plainly: disruptors of Hoxa13 oligonucleotide interaction – biochemical, fluorescence polarization, labeled oligonucleotide, primary screen (AID 1185). The settings on record: Hoxa13:DNA binding, 15 min, higher = more signal, called active from +8 up or from −8 down.
The nature of experiment [4]: blockers of DNA damage checkpoint Chk1 activation – imaging, HeLa, hydroxyurea, phospho-Chk1 antibody, percent positive cells, primary screen (AID 1186). The settings on record: hydroxyurea-induced phospho-Chk1 immunofluorescence imaging, higher = more signal.
Experiment [5] in a line: blockers of DNA damage checkpoint Chk1 activation – imaging, HeLa, hydroxyurea, phospho-Chk1 nuclear intensity, primary screen (AID 1187). The conditions noted are these: hydroxyurea-induced phospho-Chk1 immunofluorescence imaging, higher = more signal.

Structures are written as SMILES. Calls of active or inactive are those of the source. Unless noted, no rule for the calls is given here.

Sequence of Homeobox protein Hox-A13 (Mus musculus) (Q62424 whole entry, looked up): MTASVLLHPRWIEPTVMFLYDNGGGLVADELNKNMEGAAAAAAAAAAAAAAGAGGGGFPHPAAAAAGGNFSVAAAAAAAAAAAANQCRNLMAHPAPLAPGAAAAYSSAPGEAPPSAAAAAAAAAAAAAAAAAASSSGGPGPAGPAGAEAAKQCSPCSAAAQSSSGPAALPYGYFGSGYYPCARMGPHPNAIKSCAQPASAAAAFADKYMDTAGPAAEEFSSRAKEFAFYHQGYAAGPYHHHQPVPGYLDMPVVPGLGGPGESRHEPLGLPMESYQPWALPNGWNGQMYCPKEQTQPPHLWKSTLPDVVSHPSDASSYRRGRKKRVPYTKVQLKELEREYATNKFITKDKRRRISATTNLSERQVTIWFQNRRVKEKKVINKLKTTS

Take `CCN(CC)c1ccc(N2CC=CC34O[C@@H]5C=CCOC(=O)[C@@H]5[C@H]3C(=O)N(CCCCCO)[C@@H]4C2=O)cc1` (stereo not given in full): the composite z-score in experiment [1] was 0.614 (inactive); in the experiment with XIP peptide (Xip251-270), -0.982. Also, the z-score in experiment [2] is -0.232; in experiment [3] it was -5.05 (inactive); in experiment [4], -0.23 (inactive); in experiment [5], -0.33 (inactive).
`COCCOC(=O)N1C(=O)[C@@]2(c3cc(C#Cc4ccc(OC)cc4)ccc31)[C@H](c1ccc(OCCO)cc1)N1[C@H](c3ccccc3)[C@H](c3ccccc3)OC(=O)[C@H]1[C@@H]2C(=O)N1CCc2cc(OC)c(OC)cc2C1`: the values for the composite z-score (in experiment [1]; with XIP peptide (Xip251-270)) were 0.179 (inactive) and 0.592, respectively. The z-score in experiment [2] was -1.85; in experiment [3], 3.38 (inactive); in experiment [4] it was -0.329 (inactive); in experiment [5], -0.456 (inactive).
Consider `C=C(C(=O)CC[C@@H](OC(C)=O)c1ccc(OCCO)cc1)C(C)C`, for which the composite z-score in experiment [1] was 0.564 (inactive); in the experiment with XIP peptide (Xip251-270), 0.101. Also, the z-score in experiment [2] was -1.42; in experiment [3], -3.67 (inactive); in experiment [4], 0.598 (inactive); in experiment [5], 0.147 (inactive).
As to `COc1ccc([Si](C)(C)[C@@H]2[C@@H](CCO)O[C@]3(C(=O)N(Cc4cccc(N5CCCCC5=O)c4)c4ccccc43)[C@H]2C)cc1`, the composite z-score is 0.278 (inactive) in experiment [1] and 0.648 in the experiment on XIP peptide (Xip251-270). Moreover, the z-score is -2.82 in experiment [2], -5.08 (inactive) in experiment [3], -0.405 (inactive) in experiment [4] and -0.474 (inactive) in experiment [5].
Take `COC(=O)[C@@]1(Cc2ccc(F)cc2)[C@H]2c3cc(C(=O)N(C)C)n(CCCNc4ccc(C(F)(F)F)cc4Cl)c3C[C@H]2CN1C(=O)c1ccccc1`: the composite z-score was 0.915 (inactive) in experiment [1] and 0.557 in the experiment with XIP peptide (Xip251-270). In addition, the z-score is -1.39 in experiment [2], -0.925 (inactive) in experiment [3], 0.456 (inactive) in experiment [4] and -0.225 (inactive) in experiment [5].
Take `CO[C@H]1O[C@H](CO)[C@@H](OC(=O)Nc2ccc(C(F)(F)F)cc2)[C@H](OC(=O)Nc2ccccc2)[C@@H]1OC(=O)Nc1ccccc1`: the composite z-score in experiment [1] is 0.384 (inactive); in the experiment with XIP peptide (Xip251-270) it was 0.62. The z-score in experiment [2] was -0.0799; in experiment [3] it was -5.23 (inactive); in experiment [4], 0.666 (inactive); in experiment [5], 0.389 (inactive).
As for `Cc1ccc(N2C(=O)c3ccccc3[C@](C)(C(=O)NCCN3CCOCC3)[C@@H]2c2ccc(CO)cc2)nc1`, the results for the composite z-score (in experiment [1]; in the experiment with XIP peptide (Xip251-270)) were -0.772 (inactive) and 0.471, respectively. In addition, the z-score in experiment [2] is -0.855; in experiment [3] it was -1.9 (inactive); in experiment [4], -0.217 (inactive); in experiment [5], -0.163 (inactive).
Consider `C=CCN1C(=O)[C@@]2(O[C@@H](CCO)[C@H]([Si](C)(C)c3ccc(OC)cc3)[C@H]2C)c2cc(N3C(=O)COc4ccccc43)ccc21`, for which the composite z-score in experiment [1] is 1.28 (inactive); in the experiment with XIP peptide (Xip251-270), 0.623. Moreover, the z-score in experiment [2] was -2.68; in experiment [3] it was -4.65 (inactive); in experiment [4], -1.39 (inactive); in experiment [5], -0.883 (inactive).
Regarding `CCOC(=O)C1=CC[C@@H](c2ccccc2)N(S(=O)(=O)c2ccc(C)cc2)[C@H]1c1ccc(C#N)cc1`, the composite z-score in experiment [1] was 0.432 (inactive); with XIP peptide (Xip251-270) it was 0.728. Moreover, the z-score in experiment [2] is -1.95; in experiment [3], 0.426 (inactive); in experiment [4], 0.972 (inactive); in experiment [5], 0.136 (inactive).
For `COC(=O)[C@@]1(Cc2ccccc2)[C@H]2c3cc(C(=O)N(C)C)n(Cc4ccccc4)c3C[C@H]2CN1C(=O)c1ccccc1`, the composite z-score was 0.394 (inactive) in experiment [1] and 0.225 in the experiment on XIP peptide (Xip251-270). In addition, the z-score in experiment [2] was -1.43; in experiment [3], -5.49 (inactive); in experiment [4], 1.54 (inactive); in experiment [5] it was 0.928 (inactive).
On to `COc1ccc([Si](C)(C)[C@@H]2[C@@H](CCn3cc([C@H](O)c4ccccc4)nn3)O[C@]3(C(=O)N(C)c4ccccc43)[C@H]2C)cc1`, for which the composite z-score in experiment [1] was -0.558 (inactive); with XIP peptide (Xip251-270), 0.679. Besides, the z-score in experiment [2] is -1.13; in experiment [3], -6.22 (inactive); in experiment [4], 0.131 (inactive); in experiment [5], -0.858 (inactive).
With `CC1CC/C=C\[C@H]2OC34C=CCN(CCN5CCOCC5)C(=O)[C@H]3N(CCCCCO)C(=O)[C@@H]4C2C(=O)O1` (stereo not given in full), the composite z-score in experiment [1] was -0.173 (inactive); in the experiment on XIP peptide (Xip251-270), -1.32. Moreover, the z-score is -0.143 in experiment [2], -5.32 (inactive) in experiment [3], -0.0913 (inactive) in experiment [4] and -0.364 (inactive) in experiment [5].
Turning to `CN1C(=O)C2C=CC(C(O)C3=C[C@H]4C[C@@H](C3)C4(C)C)N(Nc3ccc([N+](=O)[O-])cc3[N+](=O)[O-])C2C1=O` (stereo not given in full), the figures for the composite z-score (in experiment [1]; in the experiment on XIP peptide (Xip251-270)) were 0.334 (inactive) and 0.704, respectively. Further, the z-score in experiment [2] was 0.395; in experiment [3] it was -3.59 (inactive); in experiment [4], -0.21 (inactive); in experiment [5] it was -0.257 (inactive).
Take `CN1C(=O)C2C(C1=O)C1C=C(c3ccc(CO)cc3)C2C(C2CC2)N1Cc1cc2c(cc1Br)OCO2` (stereo not given): the composite z-score in experiment [1] is 2.71 (inactive); in the experiment on XIP peptide (Xip251-270), 0.832. Also, the z-score in experiment [2] is -2.16; in experiment [3] it was -4.5 (inactive); in experiment [4], -0.369 (inactive); in experiment [5], -0.327 (inactive).
In the case of `Cc1ccc(S[C@]2(C(=O)NCCCN(C)C)CC(=O)N(C(C)C)[C@@H]2c2ccc(CO)cc2I)cc1`, the figures for the composite z-score (in experiment [1]; in the experiment with XIP peptide (Xip251-270)) were 0.352 (inactive) and 0.412, respectively. Also, the z-score in experiment [2] is -0.621; in experiment [3], -2.81 (inactive); in experiment [4] it was 0.535 (inactive); in experiment [5], 0.775 (inactive).
